# Screens as filed in PubChem BioAssay.
# D2 PAM-1: potentiates the human D2 dopamine receptor allosterically; P14416; DiscoveRx D2 beta-arrestin cells, luminescence, 90 min; 100% = 57 uM dopamine signal; potentiation, % (no concentration beside the values); hit rate 0.23% among 360,000; in the data active means potentiation above about 50%; inconclusive means mostly about 30% to 49%
# Target sequence (P14416 whole entry, looked up): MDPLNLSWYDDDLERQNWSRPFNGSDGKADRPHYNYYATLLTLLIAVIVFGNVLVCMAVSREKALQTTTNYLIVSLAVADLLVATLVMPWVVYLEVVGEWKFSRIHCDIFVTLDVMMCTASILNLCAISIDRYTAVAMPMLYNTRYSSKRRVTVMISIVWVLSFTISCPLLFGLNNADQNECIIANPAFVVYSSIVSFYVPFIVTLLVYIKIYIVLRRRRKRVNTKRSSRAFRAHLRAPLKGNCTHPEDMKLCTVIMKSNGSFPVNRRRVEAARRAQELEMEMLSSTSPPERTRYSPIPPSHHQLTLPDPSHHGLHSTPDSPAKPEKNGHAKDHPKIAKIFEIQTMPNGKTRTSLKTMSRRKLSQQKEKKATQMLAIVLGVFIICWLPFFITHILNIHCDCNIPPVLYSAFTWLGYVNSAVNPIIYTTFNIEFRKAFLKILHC
#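 PathHunter D2 cells, attached overnight at 37 deg C, received compound in DMSO plus dopamine at EC20 (50 nM final) for 90 min at 37 deg C. Beta-arrestin recruitment was read as luminescence after 1 h with detection reagent at ambient temperature.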
# D2 PAM-2: positively modulates the human D2 dopamine receptor allosterically. hit rate 0.34% among 340,000. potentiation, % at 10 µM. P14416. HEK293 T-REx D2, calcium flux, EC20 dopamine potentiation. AID 485347;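 active means potentiation over 3 SD above the plate norm, cut at about 30% in these data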; further: 0% is about no effect
#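 Tetracycline-induced Hek293 Trex D2 cells, force-coupled to calcium, loaded with no-wash calcium dye. Compound added with 180 s kinetic read for agonism, then EC20 dopamine and a further 180 s read for potentiation.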
# D2 antag: antagonizes the human D2 dopamine receptor; P14416; HEK293 TREx D2 cells, calcium flux, dopamine EC80; hit rate 2% among 340,000; AID 485344; inhibition, % at 10 µM; in the data active means inhibition above about 30%; inactive means below that, where a call was filed; further: 0% is about no effect
#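 Calcium mobilization kinetics were recorded at 1 s intervals in tetracycline-induced HEK293 T-REx D2 cells, first for 180 s after compound addition and then 180 s after EC80 dopamine.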
# D2 ag-1: agonists of human D2 dopamine receptor (beta-arrestin); hit rate 0.084% among 360,000; AID 624465; DiscoveRx PathHunter D2 beta-arrestin, luminescence, 90 min; 100% = 57 uM dopamine signal; activation, % (test concentration not listed); in the data active means activation above about 40%; inconclusive means between about 15% and that limit
#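 DiscoveRx PathHunter D2 beta-arrestin cells (2,100/well) attached overnight, then compound-stimulated 90 min at 37 C in HBSS/10 mM HEPES/0.1% Tween-20 buffer; beta-galactosidase complementation read by luminescence after 1 h at ambient temperature. Dopamine 57 uM final (EC100) as control.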
# D2 ag-2: D2 dopamine receptor (human) agonism. AID 485358. activation, % at 2 µM. HEK293 T-REx D2 cells, calcium flux agonist mode. hit rate 0.53% among 340,000;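 active means activation over 3 SD above normal in the single-dose calcium agonist read, cut at about 30% in these data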; further: 0% is about no effect
#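 HEK293 Trex D2 cells, tetracycline-induced, o/n 30 C 5% CO2; no-wash Ca dye, RT 30–90 min; 10-cycle baseline, 23 nl cpd added, kinetic Ca read 180 s; agonist hits = positive Ca response.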
# D3 arrestin ag: confirmation of human D3 dopamine receptor agonists, beta-arrestin; hit rate 4% among 2,300; Potency, µM (series often up to 76.9 µM), for the others: at the highest dose activation, actives largely listed as activators; DiscoveRx D3 beta-arrestin cells, luminescence, 90 min; AID 720506; shares compounds with D2 ag-2;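 further: potency means the concentration at half of the fitted maximal effect; 100% = dopamine control response; nearly all actives have a fitted effect of over 70% in size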
# D2 ag-3: activates human D2 dopamine receptor in D3 counterscreen; Potency, µM (series often up to 76.9 µM), without a hit: top-dose activation, usual class: activators; DiscoveRx PathHunter D2 beta-arrestin, luminescence, 90 min; response scale: percent relative to full dopamine signal; hit rate 5.9% among 2,300; shares compounds with D2 ag-2; AID 720507; further: potency means the concentration at half of the fitted maximal effect; % of control where 0% means no effect; nearly all actives have a fitted effect of over 70% in size
# The depositor's hits bear a star; ? = inconclusive; nt = no result shown. Hits are enriched below; roughly 2.4% of the tested compounds scored in any of these assays. Unless noted, the call rests on the fitted dose curve; in most records, active means well fitted activation curve with a large enough effect; inconclusive means small, poorly fitted or top-dose-only effect; inactive means flat fitted curve, though single readings scatter.
SMILES,D2 PAM-1,D2 PAM-2,D2 antag,D2 ag-1,D2 ag-2,D3 arrestin ag,D2 ag-3
O=C(Nc1ccc(F)cc1)C1CC2CCC1C2 (stereo not given),-4,nt,nt,13,nt,-10%,-6%
O=C(COC(=O)C1CCN(c2ccc(C(F)(F)F)cn2)CC1)Nc1ccc(Cl)cn1,-4,2,10,-6,1,nt,nt
COc1ccc(C(=O)/C=C/c2cc(OC)c(O)c(OC)c2)c(F)c1,-27,0,33*,-4,26,3%,-6%
OCC1(CCOc2ccccc2)CCN(Cc2ccc3cccc(F)c3n2)CC1,-14,2,0,-4,0,nt,nt
Cc1ccc(-c2nc3c4ccccc4n(CC(=O)N4CCN(c5ccccc5F)CC4)c(=O)n3n2)cc1,nt,-2,nt,nt,nt,nt,nt
O=C(O)c1ccccc1SC1CC(=O)N(c2cccc3ccccc23)C1=O (stereo not given),-2,-23,-8,-1,41*,-3%,-4%
N#Cc1ccccc1OCC(=O)OCCCOC(=O)COc1ccccc1C#N,-4,-19,15,-1,62*,1%,-2%
CCN1CC2=C(OC(N)=C(C#N)C2c2cccs2)/C(=C/c2cccs2)C1 (stereo not given),-28,nt,nt,-2,nt,2%,0%
O=C(CCc1ccccc1)Nc1ccnn1C1CCN(C/C=C/c2ccccc2)CC1,-47,2,-16,-1,7,nt,nt
CC(C)N(Cc1nc(-c2ccccc2)no1)C(=O)c1ccc(Cl)cc1,-7,-20,-2,-8,51*,-11%,4%
CC(C)OCCCNC(=O)C(=O)Nc1c2c(nn1-c1ccccc1)CS(=O)(=O)C2,nt,6,nt,nt,nt,nt,nt
COc1cccc(C(=O)O[C@H]2[C@H](Cc3ccccc3)NS(=O)(=O)[C@H]3C[C@@H]4C=C[C@]23O4)c1,-3,nt,nt,-3,nt,nt,nt
c1ccc(N2CCN(C3CC4CCC3C4)CC2)cc1 (stereo not given),-5,-12,87*,-2,54*,-3%,7%
CC(C(=O)Nc1cccc(S(=O)(=O)N2CCOCC2)c1)N1CCN(C/C=C/c2ccccc2)CC1 (stereo not given),-12,-23,80*,-2,51*,?,22%
C=CCN=C1S/C(=C/c2ccc([N+](=O)[O-])cc2)C(=O)N1CC=C,-5,2,5,1,-1,nt,nt
CCOC(=O)C(NC(=O)c1ccccc1Cl)(Nc1ccc(C(F)(F)F)cc1)C(F)(F)F (stereo not given),-5,3,-9,-3,29,-7%,-2%
O=C(NCCCN1CCN(c2ccccc2)CC1)Nc1ccccc1C(F)(F)F,-8,-20,75*,?,78*,?,21%
COc1ccccc1CNC(=O)c1ccc2c(c1)nnn2C1CCCC1,nt,9,nt,nt,nt,nt,nt
CCc1ccc(NC(=O)N2CCN(Cc3nc4ccc(C)cc4o3)CC2)cc1,nt,-4,nt,nt,0,nt,nt
Brc1ccc(CN2CCN(c3ccccn3)CC2)s1,?,-12,69*,70*,70*,?,3.5µM*
COc1ccccc1C(=O)Nc1ccc2nc(SCC(=O)N3CCCC3)sc2c1,nt,0,nt,nt,-1,nt,nt
Cc1ccc(N2CC(C(=O)N3CCCCCC3)CC2=O)cc1 (stereo not given),-5,16,-13,-3,1,nt,nt
CC1CCc2nc3ncn(Cc4ccccc4C#N)c(=O)c3cc2C1 (stereo not given),nt,-5,nt,nt,0,nt,nt
Cc1ccc(NC(=O)N2CCc3c([nH]c4ccccc34)C2c2ccccc2F)c(Cl)c1 (stereo not given),nt,8,nt,nt,1,nt,nt
O=C(NCc1ccccc1Cl)c1cc2c(s1)-c1ccc(Cl)cc1SC2,nt,-3,nt,nt,-1,nt,nt
SMILES,D2 PAM-1,D2 PAM-2,D2 antag,D2 ag-1,D2 ag-2,D3 arrestin ag,D2 ag-3
CCC(=NCCc1ccccc1)C1=C(O)CCC1=O,2,-17,-5,-4,49*,3%,2%
O=C(COC(=O)C1CCN(S(=O)(=O)c2ccccc2)CC1)NCCc1ccccc1,1,0,-24,0,0,-2%,0%
Cc1cc(OCC(=O)Nc2ncn[nH]2)ccc1Cl,-6,7,-24,0,0,-6%,-6%
Cc1ccc2c(c1)N(C(=O)c1ccc(F)cc1)C(C)(C)CC2(C)c1ccccc1 (stereo not given),nt,-6,nt,nt,nt,nt,nt
CCc1ccc(NC(=O)C2=C(C)C(=O)OC23CCCCC3)cc1,nt,-4,nt,nt,0,nt,nt
CC(C)(C)CC(C)(C)c1ccc(O)c(CN2CCN(CCC#N)CC2)c1,-19,-4,4,-1,0,nt,nt
CCc1nn2c(=O)cc(COC(=O)c3cccc(NC(=O)c4cccs4)c3)nc2s1,nt,5,nt,nt,1,nt,nt
CN1CCc2c(sc(NC(=O)c3ccc([N+](=O)[O-])o3)c2C(N)=O)C1,-12,-19,29,1,75*,-20%,2%
CC(=O)c1ccccc1OCC(O)CN1CCN(c2ccccn2)CC1 (stereo not given),-6,0,15,11,0,nt,nt
CC(/C=C/c1ccccc1)=N\NC(=S)NC(C)C,-22,-17,2,-9,31*,-4%,-6%
Cc1nn(Cc2ccc(Cl)c(Cl)c2)c(C)c1NC(=O)c1noc2c1CCc1ccccc1-2,nt,6,nt,nt,1,nt,nt
Cc1cc(=O)n2nc(N3CCC(C(=O)NCCc4ccc(Cl)cc4)CC3)sc2n1,-3,-12,-20,0,43*,10%,6%
COc1ccc(C2(NC(C)=O)CCN(C(=O)CCC(=O)O)CC2)cc1,-1,-11,-1,0,51*,-7%,-2%
Cc1nc2sc(C(=O)N(C)Cc3ccccc3)c(NC(=O)c3ccccc3)c2c(C)c1Cl,nt,7,nt,nt,0,nt,nt
Cc1[nH]c2ccccc2c1CN1CCN(c2ccccn2)CC1,-17,-22,56*,3,51*,-12%,6%
O=C(NCc1ccc(F)cc1)c1ccc2c(=O)n3c(nc2c1)CCCCC3,0,-1,-4,-1,-1,nt,nt
CC(=C/c1ccccc1)/C=N/NC(=O)c1ccccn1,-11,-8,6,0,0,nt,nt
COc1ccccc1NC(=O)c1ccc(NC(=O)CN2CCN(C(=O)c3ccco3)CC2)cc1,19,-7,41*,11,51*,?,20%
COc1ccc(Cn2nnnc2CN2CCc3ccccc3C2)cc1,11,-11,34*,?,57*,6%,?
